Measurements published in PubChem BioAssay AID1159580 (chemical genetic matrix, 2015).
Values joined by “and” are separate entries in the source; they are usually repeats but may differ in a detail not shown here. Equal entries are not always repeated. The whole screen tested about 5,500 compounds, of which about 2,000 (36%) were called active. Not shown: some 18% with an inconclusive outcome. Rule as the data show it: active = normalized growth mostly below about 0.91 (no sharp cut-off); inconclusive = no clear call, values can overlap the other calls; inactive = mostly above about 0.92. The list shows a part of the results.

Assay: chemical genetic growth profiling, strain panel (AID 1159580);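 also: tested at 20 µM; growth read once vehicle control cultures reached saturation at 30 °C; 1 = growth at the plate median or of vehicle wells; lower values mean less growth of the strain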
Conditions: S. cerevisiae deletion strains, growth OD

Measured: normalized growth

CCOC([O-])=Nc1c[n+](N2CCOCC2)no1
inactive: locus YAL013W, strain DEP1, hits give low values 1.01 | locus YAL021C, strain ccr4, hits give low values 0.994 | locus YAL026C, strain drs2, hits give low values 0.999 | locus YAL030W, strain snc1, hits give low values 0.991 | locus YBL061C, strain skt5, hits give low values 0.997 | locus YBR009C, strain hhf1, hits give low values 0.997 | locus YBR021W, strain FUR4, hits give low values 1.03 | locus YBR023C, strain chs3, hits give low values 0.986 | locus YBR171W, strain sec66, hits give low values 1 | locus YBR229C, strain ROT2, hits give low values 1.01 | locus YBR231C, strain swc5, hits give low values 0.997 | locus YBR279W, strain paf1, hits give low values 1.01 | locus YCL011C, strain gbp2, hits give low values 0.996 | locus YCL016C, strain dcc1, hits give low values 0.978 | locus YCL029C, strain bik1, hits give low values 0.991 | locus YCL061C, strain MRC1, hits give low values 0.998 | locus YCL069W, strain vba3, hits give low values 0.996 | locus YCR088W, strain abp1, hits give low values 0.999 | locus YDL005C, strain med2, hits give low values 0.993 | locus YDL035C, strain GPR1, hits give low values 1.03 | locus YDL040C, strain nat1, hits give low values 1 | locus YDL074C, strain BRE1, hits give low values 1.04 | locus YDL101C, strain DUN1, hits give low values 1.02 | locus YDL134C, strain PPH21, hits give low values 1.01 | locus YDL185W, strain tfp1, hits give low values 0.984 | locus YDL192W, strain arf1, hits give low values 0.998 | locus YDR001C, strain nth1, hits give low values 0.993 | locus YDR069C, strain doa4, hits give low values 1 | locus YDR101C, strain arx1, hits give low values 0.972 | locus YDR137W, strain rgp1, hits give low values 1.01 | locus YDR150W, strain NUM1, hits give low values 1.02 | locus YDR159W, strain sac3, hits give low values 0.993 | locus YDR162C, strain NBP2, hits give low values 1.01 | locus YDR195W, strain ref2 1 | locus YDR297W, strain sur2, hits give low values 1 | locus YDR318W, strain mcm21, hits give low values 0.99 | locus YDR334W, strain swr1, hits give low values 0.984 | locus YDR335W, strain msn5, hits give low values 0.991 | locus YDR388W, hits give low values 0.997 | locus YDR392W, strain spt3, hits give low values 0.927 | locus YDR502C, strain sam2, hits give low values 0.988 | locus YEL003W, strain gim4, hits give low values 1 | locus YEL037C, strain rad23, hits give low values 0.993 | locus YEL061C, strain CIN8 (second series), hits give low values 1 | locus YEL061C, strain CIN8, hits give low values 1.01 | locus YER015W, strain faa2, hits give low values 0.979 | locus YER016W, strain bim1, hits give low values 1.01 | locus YER110C, hits give low values 0.984 | locus YER111C, strain swi4, hits give low values 0.979 | locus YER155C, strain BEM2 (second series), hits give low values 0.984 | locus YER155C, strain BEM2, hits give low values 1 | locus YER167W, strain BCK2, hits give low values 1.01 | locus YFR010W, strain ubp6, hits give low values 0.986 | locus YGL078C, strain dbp3, hits give low values 0.987 | locus YGL086W, strain mad1, hits give low values 1 | locus YGL167C, strain pmr1, hits give low values 1 | locus YGL173C, strain kem1, hits give low values 0.994 | locus YGL227W, strain vid30, hits give low values 0.993 | locus YGL240W, strain doc1, hits give low values 1.01 | locus YGL248W, strain PDE1, hits give low values 1.01 | locus YGL253W, strain hxk2, hits give low values 0.993 | locus YGR078C, strain PAC10, hits give low values 1 | locus YGR135W, strain pre9, hits give low values 0.986 | locus YGR229C, strain SMI1, hits give low values 1.02 | locus YGR252W, strain gcn5, hits give low values 1.01 | locus YHR013C, strain ard1, hits give low values 0.985 | locus YHR027C, strain rpn1, hits give low values 0.987 | locus YHR030C, strain SLT2, hits give low values 1.01 and 1.02 | locus YHR079C, strain IRE1 (second series), hits give low values 1 | locus YHR079C, strain IRE1, hits give low values 1.03 | locus YHR094C, strain hxt1, hits give low values 0.998 | locus YHR129C, strain ARP1, hits give low values 1.01 | locus YHR142W, strain chs7, hits give low values 0.992 | locus YHR200W, strain rpn10, hits give low values 0.995 | locus YIL066C, strain RNR3, hits give low values 1.01 | locus YIL073C, strain SPO22, hits give low values 0.973 | locus YIL125W, strain kgd1, hits give low values 1 | locus YIR030C, strain dcg1, hits give low values 0.992 | locus YJL092W, strain hpr5, hits give low values 0.992 | locus YJL095W, strain BCK1 (second series), hits give low values 0.994 | locus YJL095W, strain BCK1, hits give low values 1 and 1.03 | locus YJL115W, strain asf1, hits give low values 0.982 | locus YJL129C, strain trk1, hits give low values 0.997 | locus YJL134W, strain LCB3, hits give low values 1.01 | locus YJL154C, strain vps35, hits give low values 0.99 | locus YJL164C, strain tpk1, hits give low values 0.989 | locus YJL166W, strain qcr8, hits give low values 0.991 | locus YJL168C, strain set2, hits give low values 1 | locus YJL187C, strain SWE1 (second series), hits give low values 1.01 | locus YJL187C, strain SWE1, hits give low values 1.01 | locus YJR043C, strain POL32, hits give low values 0.989 | locus YJR066W, strain TOR1, hits give low values 0.997
